From PubChem BioAssay (NCI)
About 83,000 compounds went through this panel and 20% of them were active in at least one assay; those are over-represented in the sample as a whole.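 Activity criterion: percent growth below 10, measured after cells in 96-well plates were exposed to a single compound concentration for 48 hours.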 Values without a mark were called inactive. Calls of active or inactive are those of the source.

System: DU-145 prostate
Assay: NCI-60 one-dose screen, 48 h (100 = growth as untreated, 0 = no growth, -100 = all killed)
Details: 10 µM unless noted

SMILES	growth
O=C(O)COc1ccc([N+](=O)[O-])cc1Cl	118%
C=C[C@]1(C)C=C2C(=O)[C@@]3(O)OC[C@@]4(CCCC(C)(C)C43O)C2(O)C(O)C1 (some centres undefined)	60.2%
COC(=O)C(C(=O)OC)C(Br)C(Br)C(Br)c1ccccc1 (centres undefined)	89.5%
C=CCNCCC#N	113%
O=C1C=C(OCC=C(C(F)(F)F)C(F)(F)F)c2ccccc2C1=O	-15% (active)
N#CCc1ncc(-c2ccc(C(F)(F)F)cc2)c(NC2CCCCCC2)n1	28.5% [100 µM]
C[C@]12CC[C@H]3[C@@H](CC[C@H]4C[C@@H](O)CC[C@@]43C)[C@@H]1CC(=O)C2	107%
COC(=O)c1cc(=O)nc(N/N=C/c2ccccc2O)s1	111%
[N-]=[N+]=Nc1ncc(-c2ccc(C(F)(F)F)cc2)c(NC2CCCCCC2)n1	37.1% [100 µM]
NC(CSC(c1ccccc1)(c1ccccc1)c1ccccc1)C(=O)NCC(=O)O (centres undefined)	111%
COc1cc2cn3c4ccc(O)cc4[nH]c(=O)c3c2cc1OC	3.02% (active)
CCCCCCCCCCCCCCCCNC(=O)Nc1ccc(C)c(NC(=O)NCCCCCCCCCCCCCCCC)c1	112%
O=C(c1ccccc1)c1ccccc1-c1ccccc1	51.1%
CN1NC(c2ccccc2)NN(C)C1=O	122%
COc1cc2c(c3c1c(=O)c1cccc(F)c1n3C)C=CC(C)(C)O2	92.9%
NCCCOc1cc2ccccc2cc1C(=O)Nc1ccc(Cl)cc1OC(=O)c1cc2ccccc2cc1OCCCN	-97% (active)
O=C(/C=C/c1ccc(Cl)cc1)c1ccc(Cl)cc1	101%
CC(=O)O.[In]	113%
COC(=O)[C@H](Cc1cn(C)cn1)NC(=O)[C@H](CC(=O)OCc1ccccc1)NC(=O)Nc1cc(C(F)(F)F)cc(C(F)(F)F)c1	-94.5% [100 µM] (active)
COc1cc([C@@H]2c3cc4c(cc3[C@H](O)[C@H]3COC[C@@H]23)OCO4)cc(OC)c1OC	96.7%

SMILES	growth
COc1ccc(/C=C2\CCCC3=C2N=C2SC=NN2C3c2ccc(OC)c(OC)c2)cc1OC (centres undefined)	24.9%
CC(=O)CC(=O)OC/C=C(/C)CCC=C(C)C	111%
CC(=O)Nc1ccc(S(=O)(=O)Cl)cc1	107%
CC(CCN1CCN(CCC(C)CC(C)(C)C)C1CC(C)CC(C)(C)C)CC(C)(C)C (centres undefined)	103%
C=C(C)C(C(=O)OCC)(C(=O)OCC)C(C)C	120%
CSCc1ncc(-c2ccc(C(F)(F)F)cc2)c(NC2CCCCCC2)n1	71.4% [25 µM]
CCn1cnc(C[C@H](NC(=O)[C@@H](NC(=O)Nc2cc(C(F)(F)F)cc(C(F)(F)F)c2)C(C)C)C(=O)OC)c1	-81.2% [100 µM] (active)
O=Nc1ccc(O)c2ccccc12	56.7%
COC(=O)c1c[n+]([O-])ccc1OC	114%
CC#Cc1nc(Nc2cc(C)[nH]n2)c2ccccc2n1	-4.22% [100 µM] (active)
CC(Br)c1nc2ccccc2cc1C(N)=O (centres undefined)	102%
COC(=O)[C@H](Cc1cn(C)cn1)NC(=O)[C@@H](NC(=O)Nc1cc(C(F)(F)F)cc(C(F)(F)F)c1)C(C)(C)C	-92.3% [100 µM] (active)
CCCCCCC(C(=O)OCC)(C(=O)OCC)C1CCCCCC1	120%
CCCCCCCCCCCCCCCCCCOP(=O)(O)O	116%
CCC(C)CC(N)O (centres undefined)	114%
CN(C)CCOC(=O)C(C)(C)C	122%
CNc1ccc(Nc2ccc(S(=O)(=O)O)cc2)c2c1C(=O)c1ccccc1C2=O	112%
Cn1c2ccccc2c2ccccc21	106%
NCCCOc1cc(Cl)ccc1NC(=O)c1cc2ccccc2cc1OCCCN	-90% (active)

System: K-562 leukemia
Assay: as above
Details: 10 µM unless noted

SMILES	growth
O=C(O)COc1ccc([N+](=O)[O-])cc1Cl	99.5%
C=C[C@]1(C)C=C2C(=O)[C@@]3(O)OC[C@@]4(CCCC(C)(C)C43O)C2(O)C(O)C1 (some centres undefined)	17.1%
COC(=O)C(C(=O)OC)C(Br)C(Br)C(Br)c1ccccc1 (centres undefined)	24.8%
C=CCNCCC#N	109%
O=C1C=C(OCC=C(C(F)(F)F)C(F)(F)F)c2ccccc2C1=O	-15.5% (active)
N#CCc1ncc(-c2ccc(C(F)(F)F)cc2)c(NC2CCCCCC2)n1	4.45% [100 µM] (active)
C[C@]12CC[C@H]3[C@@H](CC[C@H]4C[C@@H](O)CC[C@@]43C)[C@@H]1CC(=O)C2	94.1%
COC(=O)c1cc(=O)nc(N/N=C/c2ccccc2O)s1	78.8%
[N-]=[N+]=Nc1ncc(-c2ccc(C(F)(F)F)cc2)c(NC2CCCCCC2)n1	8.78% [100 µM] (active)
NC(CSC(c1ccccc1)(c1ccccc1)c1ccccc1)C(=O)NCC(=O)O (centres undefined)	54.2%
COc1cc(-c2nc(/C=C3/C(=O)Nc4ccccc43)c3ccccn23)cc(OC)c1OC	52.2%
COc1cc2cn3c4ccc(O)cc4[nH]c(=O)c3c2cc1OC	3.94% (active)
CCCCCCCCCCCCCCCCNC(=O)Nc1ccc(C)c(NC(=O)NCCCCCCCCCCCCCCCC)c1	105%
O=C(c1ccccc1)c1ccccc1-c1ccccc1	14.5%
CN1NC(c2ccccc2)NN(C)C1=O	89.3%
COc1cc2c(c3c1c(=O)c1cccc(F)c1n3C)C=CC(C)(C)O2	74.6%
NCCCOc1cc2ccccc2cc1C(=O)Nc1ccc(Cl)cc1OC(=O)c1cc2ccccc2cc1OCCCN	-37.5% (active)
O=C(/C=C/c1ccc(Cl)cc1)c1ccc(Cl)cc1	73.9%
CC(=O)O.[In]	96.7%
COC(=O)[C@H](Cc1cn(C)cn1)NC(=O)[C@H](CC(=O)OCc1ccccc1)NC(=O)Nc1cc(C(F)(F)F)cc(C(F)(F)F)c1	-60.2% [100 µM] (active)

SMILES	growth
COc1cc([C@@H]2c3cc4c(cc3[C@H](O)[C@H]3COC[C@@H]23)OCO4)cc(OC)c1OC	39.1%
COc1ccc(/C=C2\CCCC3=C2N=C2SC=NN2C3c2ccc(OC)c(OC)c2)cc1OC (centres undefined)	26.9%
CC(=O)CC(=O)OC/C=C(/C)CCC=C(C)C	108%
CC(=O)Nc1ccc(S(=O)(=O)Cl)cc1	98.1%
CC(CCN1CCN(CCC(C)CC(C)(C)C)C1CC(C)CC(C)(C)C)CC(C)(C)C (centres undefined)	58.2%
C=C(C)C(C(=O)OCC)(C(=O)OCC)C(C)C	116%
CSCc1ncc(-c2ccc(C(F)(F)F)cc2)c(NC2CCCCCC2)n1	29.3% [25 µM]
CCn1cnc(C[C@H](NC(=O)[C@@H](NC(=O)Nc2cc(C(F)(F)F)cc(C(F)(F)F)c2)C(C)C)C(=O)OC)c1	-57.3% [100 µM] (active)
O=Nc1ccc(O)c2ccccc12	12.1%
COC(=O)c1c[n+]([O-])ccc1OC	71.1%
CC#Cc1nc(Nc2cc(C)[nH]n2)c2ccccc2n1	9.48% [100 µM] (active)
CC(Br)c1nc2ccccc2cc1C(N)=O (centres undefined)	90.9%
COC(=O)[C@H](Cc1cn(C)cn1)NC(=O)[C@@H](NC(=O)Nc1cc(C(F)(F)F)cc(C(F)(F)F)c1)C(C)(C)C	-12.5% [100 µM] (active)
CCCCCCC(C(=O)OCC)(C(=O)OCC)C1CCCCCC1	100%
CCCCCCCCCCCCCCCCCCOP(=O)(O)O	110%
CCC(C)CC(N)O (centres undefined)	108%
CN(C)CCOC(=O)C(C)(C)C	101%
CNc1ccc(Nc2ccc(S(=O)(=O)O)cc2)c2c1C(=O)c1ccccc1C2=O	101%
Cn1c2ccccc2c2ccccc21	89.3%
NCCCOc1cc(Cl)ccc1NC(=O)c1cc2ccccc2cc1OCCCN	0.57% (active)
